Data published in PubChem BioAssay.
Potency and affinity values are given separately. Inconclusive results are not listed. Active and inactive are the calls of the source.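 Rule for the calls, unless noted: active = a fitted half-maximal concentration no higher than twice the top valid tested dose, with signal falling as cells die; inconclusive = flat curve between -70% and -30%, or poor fit; inactive = the rest, including signal rising instead of falling.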

Experiments:
[1] = fungal growth arrest, C. neoformans – Alamar Blue, cherry-picks, dose response (AID 686998;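 active = falling signal with fitted half-maximal potency no higher than twice the top valid tested dose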); settings: Cryptococcus neoformans growth, 24 h; series mostly up to 35 µM
[2] = C. neoformans lysis by adenylate kinase leakage – AK release luminescence, cherry-picks, dose response (AID 687000;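 active = fitted dose curve reaches 40% lysis signal rise at or below the highest valid concentration tested for that sample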;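 note: luminescent detection of adenylate kinase leaking from lysed yeast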); settings: 4 h, 100% = twice the neutral-control signal; series mostly up to 15 µM
[3] = viability loss in HepG2 hepatoma cells – cell-based, cherry-picks, set 2, cytotoxicity control, dose response (AID 687002;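 active = a dose-response fit showing signal loss, with half-maximal concentration no higher than twice the top tested dose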); settings: ATP luminescence (CellTiter-Glo), 48 h; series mostly up to 26 µM
[4] = viability loss in HeLa cells – cell-based, ATP luminescence, cherry-pick samples, cytotoxicity control, dose response (AID 687004); settings: ATP luminescence (CellTiter-Glo), 48 h; series mostly up to 26 µM

Measured: outcome

CO[C@H]1CN(C)C(=O)c2cc(NC(C)=O)ccc2OC[C@H](C)N(Cc2cccc(F)c2)C[C@@H]1C
inactive: all assays above

Cc1ccccc1-n1ncc2c(SCC(=O)NC3CCCC3)ncnc21
inactive: all assays above

COCC#Cc1cnc2c(c1)C(=O)N([C@@H](C)CO)C[C@@H](C)[C@@H](CN(C)C(=O)C1CC1)O2
inactive: all assays above

C[C@H](O)C#Cc1ccc2c(c1)O[C@H](CN(C)C(=O)C1CCCCC1)[C@H](C)CN([C@@H](C)CO)S2(=O)=O
inactive: all assays above

O=C(C[C@@H]1C[C@@H]2c3cc(NC(=O)C4CCC4)ccc3O[C@@H]2[C@H](CO)O1)NCc1cccc(F)c1
inactive: all assays above

COc1cccc(S(=O)(=O)Nc2ccc3c(c2)[C@H]2C[C@H](CC(=O)NCc4cccc(F)c4)O[C@@H](CO)[C@H]2O3)c1
inactive: all assays above

Cc1cc(C)c(NC(=O)C2CCCN2C)c(C)c1 (stereo not given)
inactive: all assays above

C[C@H]1CN([C@@H](C)CO)C(=O)Cc2cc(NC(=O)CCCCCC(=O)Nc3ccccc3N)ccc2O[C@H]1CN(C)C(=O)Nc1ccccc1
inactive: all assays above

CCCNC(=O)N1[C@H](CO)[C@@H](c2ccc(C3=CCCC3)cc2)[C@@H]1CN(C)C(C)=O
inactive: all assays above

C[C@H]1CN([C@@H](C)CO)C(=O)c2cccc(NS(C)(=O)=O)c2O[C@@H]1CN(C)Cc1ccc(-c2ccccc2)cc1
inactive: all assays above

COc1ccc(NC(=O)N(C)C[C@H]2OCCCC[C@@H](C)Oc3ccc(NC(=O)c4ccccc4)cc3C(=O)N([C@@H](C)CO)C[C@H]2C)cc1
inactive: all assays above

Cc1cccc(C)c1NC(=O)C1NC(=O)CC1c1ccccc1 (stereo not given)
inactive: all assays above

N#C[C@@H]1[C@@H](c2ccccc2)[C@@H](CO)N1C(=O)Cc1ccccc1
inactive: all assays above

Cc1ccc(S(=O)(=O)N[C@H]2CC[C@H](CCNC(=O)C3CCCC3)O[C@@H]2CO)cc1
inactive: all assays above

O=C(C[C@@H]1C=C[C@@H](NC(=O)c2cccc(F)c2)[C@H](CO)O1)NCCN1CCCC1
inactive: all assays above

C[C@@H]1CCCCO[C@@H](CN(C)S(=O)(=O)c2ccc(F)cc2)[C@@H](C)CN([C@@H](C)CO)C(=O)c2cc(NS(=O)(=O)c3ccc(F)cc3)ccc2O1
inactive: all assays above

O=C(O)C/C(=C\c1cccc(NC(=O)c2ccccc2Cl)c1)c1nc2ccccc2s1
inactive: all assays above

O=C(C[C@@H]1C=C[C@@H](NC(=O)C2CCC2)[C@H](CO)O1)NC1CCC1
inactive: all assays above

C[C@H]1CN([C@@H](C)CO)C(=O)c2cc(NC(=O)CCN3CCOCC3)ccc2O[C@@H]1CN(C)Cc1ccc(C(=O)O)cc1
inactive: all assays above

COCCNC(=O)C[C@@H]1CC[C@@H]2[C@H](COC[C@@H](O)CN2S(=O)(=O)c2ccccc2C)O1
inactive: all assays above

O=C(Cc1cccs1)N1CCN(c2cccc(Cl)c2)CC1
inactive: all assays above

CCC(C)(C(=O)NC1CCCCC1)N(C(=O)C1CCC(=O)N1)c1ccccc1 (stereo not given)
inactive: all assays above

O=C(C[C@@H]1CC[C@H]2[C@@H](COC[C@H](O)CN2Cc2cccc(C(F)(F)F)c2)O1)NCc1ccccc1
inactive: all assays above

C[C@H]1CN([C@@H](C)CO)C(=O)c2cc(C#Cc3ccccn3)cnc2O[C@H]1CN(C)Cc1ccncc1
inactive: all assays above

COc1ccc(-n2ncc3c(SCC(=O)N4CCN(c5ccccc5OC)CC4)ncnc32)cc1
inactive: all assays above

COCC(=O)N1C[C@H](C)[C@H](OC)CN(C)C(=O)c2ccc(NC(=O)NC(C)C)cc2OC[C@@H]1C
inactive: all assays above

O=C(NCC[C@H]1CC[C@@H](NS(=O)(=O)c2ccc(F)cc2)[C@H](CO)O1)c1ccc2c(c1)OCO2
inactive: all assays above

CNC[C@H]1OCCCC[C@H](C)Oc2ccc(NC(=O)CCCN(C)C)cc2C(=O)N([C@H](C)CO)C[C@@H]1C
inactive: all assays above

CN1CCN(C(=O)C[C@@H]2CC[C@H]3[C@@H](COC[C@H](O)CN3C(=O)Cc3ccccc3)O2)CC1
inactive: all assays above

Cc1ccc(NC(=O)C2(C)CCN2C(=O)CC2CC2)cc1C (stereo not given)
inactive: all assays above

O=C(CSc1ncnc2c1cnn2-c1ccccc1Cl)N1CCN(C(=O)c2ccco2)CC1
inactive: all assays above

CO[C@@H]1CN(C)C(=O)c2cc(NS(=O)(=O)c3ccc(C)cc3)ccc2OC[C@@H](C)N(C)C[C@@H]1C
inactive: all assays above

Cc1ccc(S(=O)(=O)N(C)C[C@@H]2Oc3ccc(NS(=O)(=O)c4ccc(Cl)cc4)cc3CC(=O)N([C@@H](C)CO)C[C@@H]2C)cc1
inactive: all assays above

COCC(=O)NC[C@H]1N[C@H](CO)[C@@H]1c1ccc(C2=CCCC2)cc1
inactive: all assays above

CC(=O)c1cccc(NC(=S)NC2CCCCC2)c1
inactive: all assays above

O=C(Nc1ccccc1)N1CCCCN2[C@H](C1)[C@H](c1ccc(C#CC3CC3)cc1)[C@@H]2CO
inactive: all assays above

C/C=C/c1ccc([C@H]2[C@@H](CO)N(C(=O)CC)[C@@H]2CNC(=O)C2CC2)cc1
inactive: all assays above

C[C@H](CO)N1C[C@H](C)[C@H](CN(C)CC2CCCCC2)Oc2ccc(NC(=O)Nc3ccc4c(c3)OCO4)cc2C1=O
inactive: all assays above

CC(C)NC(=O)N[C@H]1CC[C@@H](CCNC(=O)C2CC2)O[C@@H]1CO
inactive: all assays above

COc1cccc(C#Cc2cnc3c(c2)C(=O)N([C@H](C)CO)C[C@@H](C)[C@@H](CN(C)C(=O)C2CCOCC2)O3)c1
inactive: all assays above

CCCN1C[C@@H](C)[C@H](OC)CN(C)C(=O)c2ccc(NC(=O)c3cccc(F)c3)cc2OC[C@@H]1C
inactive: all assays above

O=C(c1cccnc1)N1CCC(Oc2ccc(C(=O)N3CCCC(O)C3)cc2)CC1 (stereo not given)
inactive: all assays above

CC(C)NC(=O)N(C)C[C@@H]1OCCCC[C@H](C)Oc2ccc(NC(=O)c3ccccc3)cc2C(=O)N([C@H](C)CO)C[C@H]1C
inactive: all assays above

C/C=C/c1ccc([C@H]2[C@@H](C#N)N(S(=O)(=O)c3cccc(F)c3)[C@H]2CO)cc1
inactive: all assays above

CNC[C@@H]1OCCCC[C@H](C)Oc2ccc(NC(=O)Nc3ccc(F)cc3)cc2C(=O)N([C@@H](C)CO)C[C@H]1C
inactive: all assays above

CC(C)NC(=O)Nc1ccc2c(c1)C(=O)N([C@@H](C)CO)C[C@H](C)[C@@H](CN(C)C(=O)CCC(F)(F)F)OCCCC[C@H](C)O2
inactive: all assays above

C[C@@H]1CN([C@@H](C)CO)C(=O)c2cc(NS(=O)(=O)c3cn(C)cn3)ccc2O[C@@H]1CN(C)C(=O)Nc1cccc2ccccc12
inactive: all assays above

CCCNC(=O)N(C)C[C@@H]1Oc2ncc(C#CC3CCCCC3)cc2C(=O)N([C@H](C)CO)C[C@@H]1C
inactive: all assays above

CO[C@H](CN(C)Cc1ccc2c(c1)OCO2)[C@@H](C)CN(C(=O)c1ccccc1)[C@@H](C)CO
inactive: all assays above

CCS(=O)(=O)NCC[C@@H]1CC[C@@H](NS(=O)(=O)c2cccc(F)c2)[C@@H](CO)O1
inactive: all assays above

O=C(CN(c1ccccc1)S(=O)(=O)c1ccc(F)cc1)NC1CCS(=O)(=O)C1 (stereo not given)
inactive: all assays above

CN1C(=O)c2cc(NS(=O)(=O)c3cccc(F)c3)ccc2OC[C@@H]2O[C@@H](CC(=O)O)CC[C@H]21
inactive: all assays above

Cc1cc(C)c(N2CCCC2C(=O)Nc2cccc(C(F)(F)F)c2)c(C)c1 (stereo not given)
inactive: all assays above

CC=Cc1ccc2n(c1=O)C[C@H]1[C@H](CO)[C@@H](C(=O)NCc3ccc4c(c3)OCO4)[C@@H]2N1C(=O)C1CC1 (mixture of isomers)
inactive: all assays above

CC(=O)N(C)C[C@H]1Oc2cc(C#Cc3ccc(F)cc3)ccc2S(=O)(=O)N([C@H](C)CO)C[C@@H]1C
inactive: all assays above
